# Source: PMC7862700, “An all-to-all approach to the identification of sequence-specific readers for epigenetic DNA modifications on cytosine”
# Columns and labels:
# Assay in all cases: DAPPL (digital affinity profiling via proximity ligation, sequencing); 10 mM Tris-HCl pH 7.5, 50 mM NaCl, 1 mM DTT, 4% glycerol, room temperature, 30 min; GST-TFs on glutathione beads, 16-mer random dsDNA library, 0.1% formaldehyde crosslink after washing; high values mean tight binding
# FEV = target: T1, FEV (Homo sapiens, UniProt Q99581 1-238); conditions: protein: recombinant; tags: N-terminal GST; dsDNA, one strand shown
# T1 sequence: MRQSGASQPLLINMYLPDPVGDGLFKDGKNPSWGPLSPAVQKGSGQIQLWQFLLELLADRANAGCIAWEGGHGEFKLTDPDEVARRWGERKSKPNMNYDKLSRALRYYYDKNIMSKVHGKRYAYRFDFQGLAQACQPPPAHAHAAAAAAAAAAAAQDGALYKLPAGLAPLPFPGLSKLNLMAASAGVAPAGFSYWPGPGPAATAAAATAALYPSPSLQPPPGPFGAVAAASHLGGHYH
# Method in brief: (§1)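 In yeast, human transcription factors were expressed with a GST fusion, then pulled down on glutathione beads and given DNA barcodes. Pooled with a tag-only sample, they were exposed to 200 nmole of a 16-mer random double-stranded DNA library (Tris/NaCl/DTT/glycerol buffer, room temperature, 30 min), washed, crosslinked with 0.1% formaldehyde, proximity-ligated using BsaI/T4 ligase for 1 h at 37 °C, PCR-amplified and read on an Illumina NextSeq500. Each hexamer's frequency of reads for a factor, divided by the matching frequency for the tag-only sample, gives the binding signal.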
# ETV5 = ETV5 (Homo sapiens, UniProt P41161 1-510); conditions: protein: recombinant; tags: N-terminal GST; dsDNA, one strand shown
# ETV5, sequence (P41161 whole entry): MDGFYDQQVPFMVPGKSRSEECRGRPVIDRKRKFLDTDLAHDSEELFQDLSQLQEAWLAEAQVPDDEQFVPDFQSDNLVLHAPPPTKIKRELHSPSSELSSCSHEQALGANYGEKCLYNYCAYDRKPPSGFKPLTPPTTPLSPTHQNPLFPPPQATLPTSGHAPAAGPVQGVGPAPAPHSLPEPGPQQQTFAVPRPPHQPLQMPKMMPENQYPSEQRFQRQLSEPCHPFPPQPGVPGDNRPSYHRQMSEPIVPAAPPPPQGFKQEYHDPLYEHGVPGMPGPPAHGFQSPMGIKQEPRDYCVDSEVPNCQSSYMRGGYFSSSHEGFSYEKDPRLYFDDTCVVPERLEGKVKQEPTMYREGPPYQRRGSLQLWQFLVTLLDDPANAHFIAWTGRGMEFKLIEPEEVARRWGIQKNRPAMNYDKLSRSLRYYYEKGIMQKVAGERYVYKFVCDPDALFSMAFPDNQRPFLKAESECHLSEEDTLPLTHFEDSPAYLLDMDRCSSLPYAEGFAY
# Method in brief: as §1
# HSF1 = HSF1 (Homo sapiens, UniProt Q00613 1-529); conditions: protein: recombinant; tags: N-terminal GST; chain copies: 3; dsDNA, one strand shown
# HSF1, sequence (Q00613 whole entry): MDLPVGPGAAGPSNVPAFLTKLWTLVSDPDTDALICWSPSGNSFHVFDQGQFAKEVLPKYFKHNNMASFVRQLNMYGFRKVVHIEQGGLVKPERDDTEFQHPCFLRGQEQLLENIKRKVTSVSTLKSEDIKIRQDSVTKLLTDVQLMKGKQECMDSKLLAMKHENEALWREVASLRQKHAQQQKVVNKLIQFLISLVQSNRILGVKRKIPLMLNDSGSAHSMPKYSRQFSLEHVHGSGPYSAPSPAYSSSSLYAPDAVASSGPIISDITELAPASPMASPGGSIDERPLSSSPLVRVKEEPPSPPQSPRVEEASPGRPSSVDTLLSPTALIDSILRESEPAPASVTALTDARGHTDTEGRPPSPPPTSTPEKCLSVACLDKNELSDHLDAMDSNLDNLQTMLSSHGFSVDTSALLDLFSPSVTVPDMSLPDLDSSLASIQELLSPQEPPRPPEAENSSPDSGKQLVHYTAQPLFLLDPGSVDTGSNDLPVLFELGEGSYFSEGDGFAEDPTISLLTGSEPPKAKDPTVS
# Method in brief: as §1
# SPIC = target: T2, SPIC (Homo sapiens, UniProt Q8N5J4 1-248); conditions: protein: recombinant; tags: N-terminal GST; dsDNA, one strand shown
# T2 sequence: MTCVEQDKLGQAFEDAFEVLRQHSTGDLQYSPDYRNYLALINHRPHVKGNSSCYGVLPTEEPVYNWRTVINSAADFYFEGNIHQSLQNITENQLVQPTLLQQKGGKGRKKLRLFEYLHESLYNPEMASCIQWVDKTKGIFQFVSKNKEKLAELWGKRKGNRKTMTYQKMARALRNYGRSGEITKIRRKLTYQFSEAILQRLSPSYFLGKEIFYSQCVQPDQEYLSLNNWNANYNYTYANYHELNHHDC
# Method in brief: as §1
# ELF4 = ELF4 (Homo sapiens, UniProt Q99607 1-663); conditions: protein: recombinant; tags: N-terminal GST; dsDNA, one strand shown
# ELF4, sequence (Q99607 whole entry): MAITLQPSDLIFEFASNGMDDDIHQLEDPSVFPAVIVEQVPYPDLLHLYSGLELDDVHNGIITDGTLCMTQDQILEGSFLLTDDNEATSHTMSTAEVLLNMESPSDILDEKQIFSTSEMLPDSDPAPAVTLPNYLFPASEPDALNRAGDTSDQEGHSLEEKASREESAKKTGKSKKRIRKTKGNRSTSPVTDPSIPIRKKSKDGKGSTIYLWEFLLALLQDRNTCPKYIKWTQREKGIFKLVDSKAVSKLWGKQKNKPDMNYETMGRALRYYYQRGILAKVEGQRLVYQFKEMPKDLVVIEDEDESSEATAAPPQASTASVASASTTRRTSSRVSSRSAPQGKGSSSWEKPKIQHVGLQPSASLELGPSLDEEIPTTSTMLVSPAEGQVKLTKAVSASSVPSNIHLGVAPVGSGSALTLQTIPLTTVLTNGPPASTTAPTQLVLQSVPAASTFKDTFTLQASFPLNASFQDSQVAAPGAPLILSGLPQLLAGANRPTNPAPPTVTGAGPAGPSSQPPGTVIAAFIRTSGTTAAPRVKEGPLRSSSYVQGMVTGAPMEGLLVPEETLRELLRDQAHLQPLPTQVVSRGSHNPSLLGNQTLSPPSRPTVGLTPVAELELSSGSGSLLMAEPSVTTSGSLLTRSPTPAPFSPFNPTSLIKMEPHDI
# Method in brief: as §1
# ELK4 = target: T3, ELK4 (Homo sapiens, UniProt P28324-2 1-405); conditions: protein: recombinant; tags: N-terminal GST; dsDNA, one strand shown
# T3 sequence: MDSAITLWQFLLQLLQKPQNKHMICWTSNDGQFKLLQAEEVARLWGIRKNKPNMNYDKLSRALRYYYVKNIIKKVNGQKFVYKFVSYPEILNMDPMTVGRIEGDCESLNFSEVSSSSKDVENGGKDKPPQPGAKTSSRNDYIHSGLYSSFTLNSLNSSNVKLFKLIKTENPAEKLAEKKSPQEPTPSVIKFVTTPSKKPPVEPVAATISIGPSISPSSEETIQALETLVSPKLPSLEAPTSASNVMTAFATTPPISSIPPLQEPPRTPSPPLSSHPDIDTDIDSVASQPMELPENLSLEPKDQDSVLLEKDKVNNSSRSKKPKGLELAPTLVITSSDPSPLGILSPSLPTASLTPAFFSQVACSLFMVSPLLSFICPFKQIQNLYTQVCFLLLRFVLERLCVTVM
# Method in brief: as §1
# ETV2 = target: T4, ETV2 (Homo sapiens, UniProt O00321 1-342); conditions: protein: recombinant; tags: N-terminal GST; dsDNA, one strand shown
# T4 sequence: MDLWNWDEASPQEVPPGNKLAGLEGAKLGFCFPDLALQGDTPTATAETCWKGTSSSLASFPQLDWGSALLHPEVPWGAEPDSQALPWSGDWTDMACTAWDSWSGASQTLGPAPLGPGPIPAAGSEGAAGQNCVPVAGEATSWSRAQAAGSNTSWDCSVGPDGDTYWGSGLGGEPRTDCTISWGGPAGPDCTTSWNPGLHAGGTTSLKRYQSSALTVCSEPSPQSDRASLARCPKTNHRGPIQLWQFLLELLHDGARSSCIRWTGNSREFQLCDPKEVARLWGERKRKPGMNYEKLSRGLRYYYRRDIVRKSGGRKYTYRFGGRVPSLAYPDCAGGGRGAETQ
# Method in brief: as §1
# ELF3 = target: T5, ELF3 (Homo sapiens, UniProt P78545 1-371); conditions: protein: recombinant; tags: N-terminal GST; dsDNA, one strand shown
# T5 sequence: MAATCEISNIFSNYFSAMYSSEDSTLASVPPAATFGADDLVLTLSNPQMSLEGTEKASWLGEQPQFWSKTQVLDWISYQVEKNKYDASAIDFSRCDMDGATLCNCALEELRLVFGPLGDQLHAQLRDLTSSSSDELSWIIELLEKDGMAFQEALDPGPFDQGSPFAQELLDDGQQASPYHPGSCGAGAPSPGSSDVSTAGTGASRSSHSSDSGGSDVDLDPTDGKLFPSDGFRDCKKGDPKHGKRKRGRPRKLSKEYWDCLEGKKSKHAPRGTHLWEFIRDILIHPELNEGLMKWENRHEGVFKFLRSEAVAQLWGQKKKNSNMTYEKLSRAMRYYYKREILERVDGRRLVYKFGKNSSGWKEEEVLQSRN
# Method in brief: as §1
# CRX = CRX (Homo sapiens, UniProt O43186 1-299); conditions: protein: recombinant; tags: N-terminal GST; dsDNA, one strand shown
# CRX, sequence (O43186 whole entry): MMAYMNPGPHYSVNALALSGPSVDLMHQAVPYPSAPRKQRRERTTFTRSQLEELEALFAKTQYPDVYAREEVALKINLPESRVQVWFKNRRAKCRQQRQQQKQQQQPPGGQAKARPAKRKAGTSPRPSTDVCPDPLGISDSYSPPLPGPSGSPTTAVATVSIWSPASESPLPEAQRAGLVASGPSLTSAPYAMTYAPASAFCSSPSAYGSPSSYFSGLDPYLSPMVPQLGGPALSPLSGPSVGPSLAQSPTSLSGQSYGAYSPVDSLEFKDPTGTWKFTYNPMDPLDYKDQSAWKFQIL
# Method in brief: as §1
# ETV1 = ETV1 (Homo sapiens, UniProt P50549 1-477); conditions: protein: recombinant; tags: N-terminal GST; dsDNA, one strand shown
# ETV1, sequence (P50549 whole entry): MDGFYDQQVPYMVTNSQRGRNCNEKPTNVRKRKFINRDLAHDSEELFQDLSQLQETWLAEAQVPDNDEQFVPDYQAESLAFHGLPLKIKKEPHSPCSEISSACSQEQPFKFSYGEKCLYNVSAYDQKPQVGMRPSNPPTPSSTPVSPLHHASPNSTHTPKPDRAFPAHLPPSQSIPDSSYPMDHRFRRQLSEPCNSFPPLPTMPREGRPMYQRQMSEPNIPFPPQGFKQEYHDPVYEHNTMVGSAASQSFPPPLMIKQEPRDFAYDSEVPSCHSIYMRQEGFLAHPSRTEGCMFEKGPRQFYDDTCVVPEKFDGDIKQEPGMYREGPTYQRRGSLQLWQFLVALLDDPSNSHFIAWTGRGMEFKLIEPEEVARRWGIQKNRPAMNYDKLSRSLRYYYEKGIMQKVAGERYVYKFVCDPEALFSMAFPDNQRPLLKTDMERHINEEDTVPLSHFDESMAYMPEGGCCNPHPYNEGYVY
# Method in brief: as §1
# ERF = target: T6, ERF (Homo sapiens, UniProt P50548 1-548); conditions: protein: recombinant; tags: N-terminal GST; dsDNA, one strand shown
# T6 sequence: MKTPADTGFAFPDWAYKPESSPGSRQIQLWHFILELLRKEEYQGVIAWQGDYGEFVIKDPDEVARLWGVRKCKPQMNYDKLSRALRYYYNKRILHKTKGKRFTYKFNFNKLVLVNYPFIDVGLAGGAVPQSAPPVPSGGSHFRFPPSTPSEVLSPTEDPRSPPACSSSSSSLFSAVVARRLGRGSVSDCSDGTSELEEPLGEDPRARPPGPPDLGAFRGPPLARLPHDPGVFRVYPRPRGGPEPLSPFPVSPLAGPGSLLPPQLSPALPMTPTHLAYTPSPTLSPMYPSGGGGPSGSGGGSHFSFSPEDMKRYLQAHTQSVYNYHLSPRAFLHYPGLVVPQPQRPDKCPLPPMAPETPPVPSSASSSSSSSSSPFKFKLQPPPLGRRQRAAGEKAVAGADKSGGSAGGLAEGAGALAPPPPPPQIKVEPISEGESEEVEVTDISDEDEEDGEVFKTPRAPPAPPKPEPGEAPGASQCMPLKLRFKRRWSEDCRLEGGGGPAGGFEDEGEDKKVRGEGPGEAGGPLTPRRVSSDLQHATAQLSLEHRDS
# Method in brief: as §1
# ETV3L = target: T7, ETV3L (Homo sapiens, UniProt Q6ZN32 1-361); conditions: protein: recombinant; tags: N-terminal GST; dsDNA, one strand shown
# T7 sequence: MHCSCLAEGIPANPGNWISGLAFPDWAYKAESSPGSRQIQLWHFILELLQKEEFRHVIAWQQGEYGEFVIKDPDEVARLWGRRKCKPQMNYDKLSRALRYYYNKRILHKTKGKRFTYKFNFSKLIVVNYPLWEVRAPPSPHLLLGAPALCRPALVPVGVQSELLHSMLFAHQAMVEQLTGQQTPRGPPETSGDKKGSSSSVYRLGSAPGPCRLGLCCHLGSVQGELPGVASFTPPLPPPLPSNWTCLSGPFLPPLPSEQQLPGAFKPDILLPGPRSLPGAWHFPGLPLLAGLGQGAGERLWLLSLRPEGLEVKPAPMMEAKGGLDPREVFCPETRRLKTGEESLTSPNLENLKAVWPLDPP
# Method in brief: as §1
# ETS2 = target: T8, ETS2 (Homo sapiens, UniProt P15036 1-469); conditions: protein: recombinant; tags: N-terminal GST; dsDNA, one strand shown
# T8 sequence: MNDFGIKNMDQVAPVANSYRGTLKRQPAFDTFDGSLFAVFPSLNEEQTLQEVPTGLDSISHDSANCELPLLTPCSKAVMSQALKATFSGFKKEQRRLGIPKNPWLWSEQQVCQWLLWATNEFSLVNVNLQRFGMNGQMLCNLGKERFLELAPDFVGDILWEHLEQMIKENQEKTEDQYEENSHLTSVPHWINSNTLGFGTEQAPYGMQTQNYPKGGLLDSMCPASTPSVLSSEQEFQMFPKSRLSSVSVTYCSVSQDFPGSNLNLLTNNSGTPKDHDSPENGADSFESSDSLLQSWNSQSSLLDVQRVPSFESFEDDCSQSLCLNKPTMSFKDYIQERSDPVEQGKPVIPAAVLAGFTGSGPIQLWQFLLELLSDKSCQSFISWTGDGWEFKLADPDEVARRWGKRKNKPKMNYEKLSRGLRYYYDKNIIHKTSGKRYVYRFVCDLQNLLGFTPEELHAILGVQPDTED
# Method in brief: as §1
# SPDEF = target: T9, SPDEF (Homo sapiens, UniProt O95238 1-335); conditions: protein: recombinant; tags: N-terminal GST; dsDNA, one strand shown
# T9 sequence: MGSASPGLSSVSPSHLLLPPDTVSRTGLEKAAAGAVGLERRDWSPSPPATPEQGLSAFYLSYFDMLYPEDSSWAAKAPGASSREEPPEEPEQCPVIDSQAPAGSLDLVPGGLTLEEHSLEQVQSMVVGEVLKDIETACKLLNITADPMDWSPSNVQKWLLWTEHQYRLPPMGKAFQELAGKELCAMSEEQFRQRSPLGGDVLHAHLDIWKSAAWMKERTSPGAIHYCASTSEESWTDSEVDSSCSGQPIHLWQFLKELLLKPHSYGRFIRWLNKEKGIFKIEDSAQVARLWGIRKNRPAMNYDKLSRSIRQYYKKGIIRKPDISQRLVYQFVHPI
# Method in brief: as §1
# ETV7 = target: T10, ETV7 (Homo sapiens, UniProt Q9Y603 1-341); conditions: protein: recombinant; tags: N-terminal GST; dsDNA, one strand shown
# T10 sequence: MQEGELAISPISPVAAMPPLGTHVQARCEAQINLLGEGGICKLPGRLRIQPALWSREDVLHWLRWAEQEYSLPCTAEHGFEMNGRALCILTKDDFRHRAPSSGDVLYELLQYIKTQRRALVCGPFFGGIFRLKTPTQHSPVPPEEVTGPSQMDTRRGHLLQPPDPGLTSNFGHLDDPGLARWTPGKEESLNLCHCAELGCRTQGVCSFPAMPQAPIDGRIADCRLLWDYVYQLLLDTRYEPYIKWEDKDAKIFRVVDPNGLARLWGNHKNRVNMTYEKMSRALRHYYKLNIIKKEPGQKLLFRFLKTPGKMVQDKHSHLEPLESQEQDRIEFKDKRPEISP
# Method in brief: as §1
# ELF5 = target: T11, ELF5 (Homo sapiens, UniProt Q9UKW6-2 1-255); conditions: protein: recombinant; tags: N-terminal GST; dsDNA, one strand shown
# T11 sequence: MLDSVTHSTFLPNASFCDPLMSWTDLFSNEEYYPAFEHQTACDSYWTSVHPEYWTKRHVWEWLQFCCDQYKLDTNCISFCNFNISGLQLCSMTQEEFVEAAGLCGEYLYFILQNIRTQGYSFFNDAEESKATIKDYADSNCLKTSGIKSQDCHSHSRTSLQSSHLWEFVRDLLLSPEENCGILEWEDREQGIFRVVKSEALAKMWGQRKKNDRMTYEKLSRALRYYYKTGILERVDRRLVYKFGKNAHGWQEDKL
# Method in brief: as §1
# ETV3 = target: T12, ETV3 (Homo sapiens, UniProt P41162-2 1-143); conditions: protein: recombinant; tags: N-terminal GST; dsDNA, one strand shown
# T12 sequence: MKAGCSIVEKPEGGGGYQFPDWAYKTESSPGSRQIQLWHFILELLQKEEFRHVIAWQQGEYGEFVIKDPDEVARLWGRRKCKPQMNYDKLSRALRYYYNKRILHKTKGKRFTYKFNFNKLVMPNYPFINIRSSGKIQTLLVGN
# Method in brief: as §1
# ETV6 = ETV6 (Homo sapiens, UniProt P41212 1-452); conditions: protein: recombinant; tags: N-terminal GST; dsDNA, one strand shown
# ETV6, sequence (P41212 whole entry): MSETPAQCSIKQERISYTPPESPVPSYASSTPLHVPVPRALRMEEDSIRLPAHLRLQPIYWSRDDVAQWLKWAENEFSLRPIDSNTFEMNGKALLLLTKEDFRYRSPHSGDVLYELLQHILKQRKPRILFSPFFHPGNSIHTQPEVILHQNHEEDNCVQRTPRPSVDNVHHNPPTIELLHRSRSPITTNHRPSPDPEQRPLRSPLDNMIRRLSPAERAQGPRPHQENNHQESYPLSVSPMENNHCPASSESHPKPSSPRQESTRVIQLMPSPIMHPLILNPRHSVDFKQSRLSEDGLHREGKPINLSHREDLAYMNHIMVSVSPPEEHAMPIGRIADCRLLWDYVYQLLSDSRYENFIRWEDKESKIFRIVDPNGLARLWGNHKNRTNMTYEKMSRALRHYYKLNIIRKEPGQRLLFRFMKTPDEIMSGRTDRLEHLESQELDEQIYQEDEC
# Method in brief: as §1
sequence,measurement,setting,value
AAATTT,binding signal,FEV,"1.34 fold enrichment (6-mer frequency, TF over GST control)"
same,binding signal,ETV5,"1.36 fold enrichment (6-mer frequency, TF over GST control)"
same,binding signal,HSF1,"1.47 fold enrichment (6-mer frequency, TF over GST control)"
same,binding signal,SPIC,"1.1 fold enrichment (6-mer frequency, TF over GST control)"
same,binding signal,ELF4,"1.19 fold enrichment (6-mer frequency, TF over GST control)"
same,binding signal,ELK4,"1.22 fold enrichment (6-mer frequency, TF over GST control)"
same,binding signal,ETV2,"1.29 fold enrichment (6-mer frequency, TF over GST control)"
same,binding signal,ELF3,"1.43 fold enrichment (6-mer frequency, TF over GST control)"
same,binding signal,CRX,"1.24 fold enrichment (6-mer frequency, TF over GST control)"
same,binding signal,ETV1,"1.35 fold enrichment (6-mer frequency, TF over GST control)"
same,binding signal,ERF,"1.43 fold enrichment (6-mer frequency, TF over GST control)"
same,binding signal,ETV3L,"1.4 fold enrichment (6-mer frequency, TF over GST control)"
same,binding signal,ETS2,"1.35 fold enrichment (6-mer frequency, TF over GST control)"
same,binding signal,SPDEF,"1.15 fold enrichment (6-mer frequency, TF over GST control)"
same,binding signal,ETV7,"1.36 fold enrichment (6-mer frequency, TF over GST control)"
same,binding signal,ELF5,"1.43 fold enrichment (6-mer frequency, TF over GST control)"
same,binding signal,ETV3,"1.27 fold enrichment (6-mer frequency, TF over GST control)"
same,binding signal,ETV6,"1.37 fold enrichment (6-mer frequency, TF over GST control)"
